Compound activity as filed in PubChem BioAssay.
A selection: hits, their analogues and other compounds. The true share with any hit is near 3.5%.
GPR151 ag: activates the human receptor GPR151. Q8TDV0. PathHunter beta-arrestin GPR151 cells, luminescence. activation, % at 11.2 µM. 650,000 compounds, 1% hits. AID 1508602; in the data active means activation above about 4.9%;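 further: 0% = median of compound wells and 100% = cells with positive control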
FBW7 activator: activators of human E3 ligase FBW7; normalized activity (activation), % at 26.1 µM; AID 1259310; AlphaScreen FBW7–phospho-cyclin E peptide binding, activator screen; Q969H0; 650,000 compounds, 0.13% hits; in the data active means normalized activity above about 1.9%;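 further: purified mutant Fbw7 with reduced substrate affinity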
TEAD-YAP block: TEAD-YAP interaction inhibition; HEK-TIYL cells, TEAD-Gal4/YAP UAS-luciferase luminescence; inhibition, % at 9.12 µM; 640,000 compounds, 1.4% hits; in the data active means inhibition above about 32%;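 further: 0% = median of test compound wells and 100% = reference inhibitor wells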
MITF primary: human MITF inhibition, primary screen; AID 1259374; 650,000 compounds, 0.91% hits; inhibition, % at 2.6 µM; O75030; AlphaScreen MITF homodimerization, bead proximity signal; in the data active means inhibition above about 50%;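 further: 0% = vehicle wells with protein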
GPR151 conf act: confirmation of human GPR151 activators. shares compounds with GPR151 ag. GPR151 PathHunter beta-arrestin cells, luminescence, 90 min; % of EA-reagent control over plate median. activation, % at 11.2 µM. 6,700 tested, under 10 active;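 active means mean percent activation across replicates above the confirmation screen cutoff of 4.91%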
GPR119 ag: GPR119 activation, counter-screen for GPR151 activators | shares compounds with GPR151 ag | GPR119 PathHunter beta-arrestin cells, luminescence, 90 min; 0 = compound-well median, 100 = enzyme-acceptor control | activation, % at 11.2 µM | 6,700 compounds, 0.3% hits;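 active means mean percent activation in the counterscreen above 29.09%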;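 further: counterscreen on off-target GPR119 to flag nonselective hits from the GPR151 activator screen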
Target sequence (Q8TDV5 whole entry, looked up): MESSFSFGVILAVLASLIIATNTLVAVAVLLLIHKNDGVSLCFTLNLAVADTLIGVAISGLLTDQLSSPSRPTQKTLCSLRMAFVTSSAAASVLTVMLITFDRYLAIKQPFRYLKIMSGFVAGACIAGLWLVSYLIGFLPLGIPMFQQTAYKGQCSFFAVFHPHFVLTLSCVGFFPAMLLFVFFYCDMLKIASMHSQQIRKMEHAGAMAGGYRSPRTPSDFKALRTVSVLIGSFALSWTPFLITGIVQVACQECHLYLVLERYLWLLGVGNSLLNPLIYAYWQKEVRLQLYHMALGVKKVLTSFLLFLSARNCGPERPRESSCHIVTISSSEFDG
Active calls of the source: *.

For Cc1cccc(C)c1NC(=O)C(=O)NCCc1ccc(F)cc1 the results were GPR151 ag 6.4*, FBW7 activator 0, TEAD-YAP block -6, MITF primary -7, GPR151 conf act 0 and GPR119 ag -5.
For CCOC(=O)c1ccc(NS(=O)(=O)c2ccc(-c3cc(C)no3)cc2)cc1 the results were GPR151 ag -3, FBW7 activator 0, TEAD-YAP block 4 and MITF primary 3.
Screening O=Cc1ccccc1OCc1ccc2c(c1)OCO2 returned GPR151 ag -4, FBW7 activator 0, TEAD-YAP block -51 and MITF primary 7.
For N#CC1=C(N)Oc2n[nH]c(-c3ccccc3)c2C1c1ccc(Cl)c([N+](=O)[O-])c1 (centres undefined) the results were GPR151 ag 6.1*, FBW7 activator 0, TEAD-YAP block -2, MITF primary -3, GPR151 conf act 0 and GPR119 ag 3.
`Cc1cccc(NC(=O)C(=O)NCCCO)c1C` gave GPR151 ag 0, FBW7 activator 0, TEAD-YAP block 4 and MITF primary 21.
`COc1cc(C(=O)Nc2ccc(S(=O)(=O)N3CCCCC3c3cccnc3)cc2)cc(OC)c1OC` (centres undefined) gave GPR151 ag -1, FBW7 activator 0, TEAD-YAP block 10 and MITF primary -2.
For CN(Cc1ccccc1)c1ccnc2c(-c3cccnc3)cnn12 the results were GPR151 ag 1, FBW7 activator 0, TEAD-YAP block -46 and MITF primary -29.
For COc1ccc(S(=O)(=O)N(C)Cc2ccccc2)cc1C the results were GPR151 ag 11*, FBW7 activator 0, TEAD-YAP block -3, MITF primary 4, GPR151 conf act 0 and GPR119 ag -6.
COc1cc2c(cc1OC)C(COc1ccc([N+](=O)[O-])cc1)N(C(=O)C(C)Oc1ccccc1)CC2 (centres undefined) was read as GPR151 ag 1, FBW7 activator 0, TEAD-YAP block -10 and MITF primary 1.
For CCC(C)NC(=O)CCNS(=O)(=O)c1ccc2nc(-c3ccccc3)[nH]c2c1 (centres undefined) the results were GPR151 ag 7.0*, FBW7 activator 0, TEAD-YAP block -1, MITF primary 6, GPR151 conf act 1 and GPR119 ag -1.
`CC(=O)Nc1ccc(Nc2c(-c3ccc4c(c3)OCC(=O)N4)c(=O)c2=O)cc1` gave GPR151 ag 8.7*, FBW7 activator 0, TEAD-YAP block 4, MITF primary -6, GPR151 conf act 0 and GPR119 ag -1.
For COc1ccc(CNC(=O)Cn2c(=O)n(C)c3ncccc32)cc1 the results were GPR151 ag 1, FBW7 activator 0, TEAD-YAP block 3 and MITF primary 7.
O=c1oc2c3c(ccc2c2c1CCC2)OCN(c1ccc(F)cc1)C3 was read as GPR151 ag 5.1*, FBW7 activator 0, TEAD-YAP block 3, MITF primary 6, GPR151 conf act 0 and GPR119 ag -12.
For CCCCCC(=O)N/N=C/c1cccc(OC)c1 the results were GPR151 ag 5.2*, FBW7 activator 0, TEAD-YAP block -9, MITF primary 10, GPR151 conf act 0 and GPR119 ag -3.
Cc1ccc(OCCN2CCOCC2)c(Cl)c1 was read as GPR151 ag 2, FBW7 activator 0, TEAD-YAP block -4 and MITF primary -7.
Screening COC(=O)c1sc2nc3c(c(-c4cccs4)c2c1N)CCC3 returned GPR151 ag 1, FBW7 activator 1, TEAD-YAP block 2 and MITF primary -4.
For Cc1ncc(CN2CCC3(CC2)NC(=O)c2ccccc2O3)n1C the results were GPR151 ag 4.9*, FBW7 activator 0, TEAD-YAP block 5, MITF primary 23, GPR151 conf act 0 and GPR119 ag -4.
Screening CC(C)(C)C(=O)COC(=O)c1ccccc1NC(=O)c1ccccc1 returned GPR151 ag -3, FBW7 activator 0, TEAD-YAP block -7 and MITF primary -8.
COc1ccc(-c2cnn3c(N4CCC[C@H]4CO)ccnc23)cc1OC was read as GPR151 ag 0, FBW7 activator 0, TEAD-YAP block -23 and MITF primary -13.
For O=[N+]([O-])c1ccc(C2Nc3ccccc3S(=O)(=O)N2Cc2ccccc2)cc1 (centres undefined) the results were GPR151 ag 6.7*, FBW7 activator 0, TEAD-YAP block -3, MITF primary 3, GPR151 conf act 0 and GPR119 ag -6.
O=C(Nc1ncc(Cc2ccc(Cl)cc2Cl)s1)c1ccc(Cl)cc1 was read as GPR151 ag 5.7*, FBW7 activator 0, TEAD-YAP block -4, MITF primary -12, GPR151 conf act 1 and GPR119 ag -6.
Cc1ccc2c(c1)c(=O)c1ccccc1n2CCCC(=O)Nc1ccc(Br)cn1 was read as GPR151 ag 17*, FBW7 activator 0, TEAD-YAP block 38*, MITF primary -6, GPR151 conf act 0 and GPR119 ag 16.
`O=C(NCCC1=CCCCC1)c1ccc(N2CC3CC(C2)c2cccc(=O)n2C3)c(NC(=O)c2c(F)cccc2F)c1` (centres undefined) gave GPR151 ag 8.0*, FBW7 activator 0, TEAD-YAP block -4, MITF primary 4, GPR151 conf act 0 and GPR119 ag 3.
Screening Cc1ccc2c(c1)NC(=O)C(Cl)(C(F)(F)F)O2 (centres undefined) returned GPR151 ag 3, FBW7 activator 0, TEAD-YAP block -7 and MITF primary -12.
`COc1ccc(CN2C[C@@H]3C[C@@H](c4cccc5nonc45)N4CCC[C@@]34C2=O)cc1` gave GPR151 ag 0, FBW7 activator 0, TEAD-YAP block -1 and MITF primary 11.
`CCCCN(CC)C(=O)c1nn(-c2cccc(OC)c2)c(=O)c2ccccc12` gave GPR151 ag 0, FBW7 activator 0, TEAD-YAP block 5 and MITF primary -3.
Screening O=[N+]([O-])c1cc([N+](=O)[O-])c(N2CCCCCC2)cc1Cl returned GPR151 ag -2, FBW7 activator 0, TEAD-YAP block -12 and MITF primary -11.
For O=C(CC(c1ccccc1)c1ccccc1)NCC1COc2ccccc2O1 (centres undefined) the results were GPR151 ag -2, FBW7 activator 0, TEAD-YAP block -2 and MITF primary -7.
`CCCCn1nnnc1SCC(=O)NNC(=O)c1ccco1` gave GPR151 ag 5.9*, FBW7 activator 0, TEAD-YAP block 12, MITF primary 13, GPR151 conf act 1 and GPR119 ag 4.
For CC(C)N(CCNc1nc(N2CCC(N3CCOCC3)CC2)nc2c1ncn2C1CCCCC1)C(C)C the results were GPR151 ag 14*, FBW7 activator 0, TEAD-YAP block 3, MITF primary 10, GPR151 conf act 1 and GPR119 ag 6.
